Pf apPOL inh: Pf-apPOL inhibitors, biochemical, fluorescence; Plasmodium falciparum apicoplast DNA polymerase (apPOL); Recombinant Pf-apPOL, molecular beacon fluorescence, 1.5 h; inhibition, % at 10 µM; 0.25% of 210,000 active
mHTT-CaM PPI inh: mutant huntingtin-calmodulin interaction inhibitors – biochemical, AlphaScreen, primary screen. AlphaScreen His-mHTT/GST-CaM binding, luminescence. 3.6% of 190,000 active. inhibition, % at 15 µM. P42858;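 note: 0% = both proteins with DMSO and 100% = one protein alone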
Starred values were filed as active, the others as inactive; . = not tested or not shown; + = active, no number. The entries come from a sample that favours hits as a whole. Cut-off read from the data, not from the text of the source: active = inhibition above about 50%; inactive = the rest.

SMILES | Pf apPOL inh | mHTT-CaM PPI inh
Cc1[nH]c2ccccc2c1C(C[N+](=O)[O-])c1cc(Cl)c2c(c1)OCO2 (stereo unspecified) | 1.0 | 62.0*
COc1ccc(OC)c(/C=C2/C(=N)N3N=C(C(C)C)SC3=NC2=O)c1 | 9.2 | 2.0
CN(C)CCNC(=O)C12CC3CC(C1)CC(c1ccccc1)(C3)C2 | -2.2 | 14.0
O=C1NC(=O)C(=Cc2cccn2-c2ccccc2)C(=O)N1 | 0.5 | 7.0
Cc1c(C)n(CC(O)CN2CCCCCC2)c2ccccc12 (stereo unspecified) | -8.3 | 10.0
Cc1ccc(OCC(=O)Nc2ccc(C(C)C)cc2)cc1 | -1.2 | -15.0
CCCOc1ccc(Cc2nnn(CC(=O)O)n2)cc1 | -1.6 | -2.0
Cc1noc(C2CN(C(=O)CC3CCCC3)CC23CCOCC3)n1 (stereo unspecified) | -4.9 | -9.9
CCCN1CCCc2cc(CCNC(=O)COCC)ccc21 | -4.6 | 58.7*
COc1ccc(OCC2c3cc(OC)c(OC)cc3CCN2C(=O)c2ccc(C)cc2)cc1 (stereo unspecified) | 1.9 | 77.0*
O=C(Cc1cccs1)NCCOc1ccc(-c2ccccn2)nn1 | -2.2 | 100.3*
Cc1cc(C)n2nc(SC(C)C(=O)NCc3ccccc3Cl)nc2n1 (stereo unspecified) | 59.9* | -1.0
O=S1(=O)N=C(N/N=C/c2ccccn2)c2ccccc21 | . | +
Cc1ccccc1CC(=O)N1CCCN(c2cc(-c3ccccc3)[nH]n2)CC1 | -7.6 | 60.9*
COc1cccc(C2C3=C(Nc4ncnn42)c2ccccc2OC3c2ccccc2OC)c1 (stereo unspecified) | -6.8 | 64.0*
COc1cc(OC)c(OC)cc1C=Nc1cccc(Cl)c1 | -3.5 | -4.0
COc1ccc(C2CC(c3ccc(Br)cc3)=NN2C(=O)CCN2CCOCC2)cc1 (stereo unspecified) | -8.1 | 66.0*
Cc1ccc(C)c(N2CCN(C(=O)c3ccc(-c4cccnc4)nc3)CC2)c1 | 2.5 | 64.1*
CCc1cc(C(=O)N2CCN(c3ccccc3)CC2)nc2ccnn12 | 3.7 | 3.1
CC(C)(C)Oc1ccc(C(=O)N(Cc2ccc(F)cc2)C2CCOC(C)(C)C2)cc1 (stereo unspecified) | 0.8 | 56.0*
CCN(CC)C(=O)Oc1c(I)cc(Cl)c2cccnc12 | -9.0 | -1.1
COc1ccc(NC(=O)N2CCc3c(nc4cc(-c5ccccc5)[nH]n4c3=O)C2)c(OC)c1 | -0.4 | 51.5*
O=[N+]([O-])c1cccc(NC2OCC(O)C(O)C2O)c1 (stereo unspecified) | 1.1 | 7.0
COc1cc(CN2CCCC2c2cc(C)no2)ccc1OCC(N)=O (stereo unspecified) | -2.2 | -2.6
CN(C)C=CC(=N)SCc1c(F)cccc1Cl | -10.2 | .
SMILES | Pf apPOL inh | mHTT-CaM PPI inh
O=C(CCC1CCCN(c2cc(NC3CC3)ncn2)C1)N1CCN(c2ccccc2)CC1 (stereo unspecified) | -4.2 | 19.6
O=C(C1=CN(c2ccc(F)cc2)c2ccccc2S1(=O)=O)N1CCOCC1 | 0.9 | 0.1
CCCn1cc(S(=O)(=O)Nc2cccc(C)c2)c2cccnc21 | 0.6 | -0.8
c1ccc(N=C2C(Nc3ccccc3)=Nc3ccccc32)cc1 | -0.4 | 63.0*
COc1ccc(-c2cc3ccc(OC(=O)C(C)C)cc3oc2=O)c(OC)c1 | -0.9 | 78.4*
CN1C(=O)C(CC(=O)NCc2ccccc2C(F)(F)F)Sc2ncccc21 (stereo unspecified) | 0.8 | -9.7
CN(C)c1ccc(/C=C/c2nc3ccc(I)cc3c(=O)n2CCO)cc1 | -1.5 | 22.0
Cn1cccc1/C=C1\CN(Cc2ccccc2)C/C(=C\c2cccn2C)C1=O | -3.8 | 99.0*
CCOc1ccc(-c2cn(-c3ccc(C)c(Cl)c3)c(=O)[nH]2)cc1 | -7.1 | 17.0
Cc1cccc(COC[C@H](Cc2ccccc2)N2CCN(C(=O)c3ccc(Cl)c(Cl)c3)CCC2=O)c1 | 0.2 | 100.0*
CCc1cc2c3c(c1)C(C)=CC(C)(C)N3C(=O)C2=O | 6.5 | 72.0*
C=CCn1c(SCC(=O)Nc2ccc(F)cc2)nnc1-c1cccc(OC)c1 | -11.1 | -2.4
CN(C)c1nc2cc(C(=O)NCC3CC3)sc2n1-c1ccccc1 | 0.7 | 6.6
COc1ccc(CCNC(=O)CSc2nc3ccccc3[nH]2)cc1 | -13.2 | -11.8
Cn1c(N2CCC(C(=O)Nc3ccc(Cl)cc3)CC2)cc(=O)n(C)c1=O | -1.6 | 37.8
O=C(Nc1ccccc1[N+](=O)[O-])c1ccc(Br)c(S(=O)(=O)Nc2ccccc2)c1 | 5.5 | 23.1
COc1ccc2cc(C(C)=NOC(=O)C(C)(C)C)ccc2c1 | -3.8 | .
CC1=NN(c2ccccc2)C(=O)/C1=C/c1cc(Cl)c(O)c(Cl)c1 | -9.3 | 64.0*
Cn1c(=O)c(C(=O)Nc2cc(C(F)(F)F)ccc2Cl)c(O)c2sccc21 | -10.7 | -3.6
Cc1cccc(N2CCN(C/C=C/c3ccccc3[N+](=O)[O-])CC2)c1C | -5.5 | 65.7*
CC(C)n1c(=O)c(N2CCN(C(=O)c3ccccc3)CC2)nc2ccncc21 | -3.9 | 8.1
COc1cc(/C=C2/C(=O)ON=C2C)ccc1OCCc1ccccc1 | 0.4 | 20.0
CNc1nccc(N2CCC(CC(=O)NCCCN3CCC(C)CC3)CC2)n1 | -7.8 | 7.6
Brc1ccc2c(c1)c1c3n2CCNC3CCC1 (stereo unspecified) | 2.2 | 75.0*
O=C(CNC1=NCCC1)c1ccc(Br)cc1 | 0.8 | 0.0
SMILES | Pf apPOL inh | mHTT-CaM PPI inh
COc1ccc(C2C3=C(CCCC3=O)Nc3nc(-c4ccc(N(C)C)cc4)nn32)cc1OC (stereo unspecified) | 1.6 | 80.3*
COC(=O)c1[nH]c2c(c1C)C(=O)CC(C)(C)C2 | . | 2.7
O=C(NCCOc1cccc2cccnc12)c1cc(-c2ccco2)on1 | -8.4 | 2.9
CC1=C(C(=O)Nc2ccc(C)cc2C)C(c2ccc(C)cc2)n2nnnc2N1 (stereo unspecified) | -0.7 | 23.0
CCCCNc1ncnc2c1c(-c1ccccc1)cn2-c1ccccc1 | -0.3 | 38.0
CC(=O)Nc1cccnc1-c1ccc(C(=O)Nc2ccc(C)c(Cl)c2)cc1 | 10.9 | 3.9
CCC(=O)N1CCc2cc(N3CC(C(=O)Nc4cccc(C)c4)CC3=O)ccc21 (stereo unspecified) | -5.2 | -4.3
CC(C)S(=O)(=O)c1ccc(NCCC2=CCCCC2)nn1 | -7.7 | -4.1
COc1ccc(C)cc1N1C=C(C#N)S(=O)(=O)c2c(F)cccc21 | 1.6 | -6.3
Cc1ccnc(SCc2cc(=O)c(OC(=O)Cc3ccc([N+](=O)[O-])cc3)co2)n1 | 0.4 | 87.6*
